Experimental findings from PubChem BioAssay are described below.

Each structure is given as a SMILES string. Calls of active or inactive are those of the source.

The nature of experiment [1]: small molecules captured by biotinylated probe aFSTL3 – biochemical, small-molecule microarray, fluorescence 635/667, stem cell growth factor project, primary screen (AID 1064).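 Further: measures binding of the biotinylated anti-FSTL3 antibody to printed compounds.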 Particulars: higher = more signal.
Experiment [2] is described as follows: binders from COS7 lysate, DM2A8 probe, primary screen, torsin A project, cell lysate, small-molecule microarray, fluorescence 635/667 (AID 1065). Particulars: higher = more signal, COS7 lysate expressing mutant human TOR1A.
Experiment [3] is described as follows: small molecules captured by biotinylated probe aFGF2 – biochemical, small-molecule microarray, fluorescence 635/667, stem cell growth factor project, primary screen (AID 1067).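 Further: measures binding of biotinylated aFGF2 protein to printed compounds on slides; z-score merges feature fluorescence and signal-to-noise across triplicate slides.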 Particulars: higher = more signal.
The nature of experiment [4]: small molecules captured by biotinylated probe aFGF10 – biochemical, small-molecule microarray, fluorescence 635/667, stem cell growth factor project, primary screen (AID 1071).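 Further: score merges 667 nm spot intensity and signal to noise from triplicate slides.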 Particulars: higher = more signal.
Experiment [5] deals with Neurogenic locus notch homolog protein 2 (Homo sapiens) (UniProt Q04721). The experiment is described as follows: small molecules binding Notch2 protein – biochemical, small-molecule microarray, 635 nm fluorescence, stem cell growth factors, primary screen (AID 1073). Particulars: higher = more signal.
Neurogenic locus notch homolog protein 2 (Homo sapiens), sequence (Q04721 whole entry, looked up, canonical isoform): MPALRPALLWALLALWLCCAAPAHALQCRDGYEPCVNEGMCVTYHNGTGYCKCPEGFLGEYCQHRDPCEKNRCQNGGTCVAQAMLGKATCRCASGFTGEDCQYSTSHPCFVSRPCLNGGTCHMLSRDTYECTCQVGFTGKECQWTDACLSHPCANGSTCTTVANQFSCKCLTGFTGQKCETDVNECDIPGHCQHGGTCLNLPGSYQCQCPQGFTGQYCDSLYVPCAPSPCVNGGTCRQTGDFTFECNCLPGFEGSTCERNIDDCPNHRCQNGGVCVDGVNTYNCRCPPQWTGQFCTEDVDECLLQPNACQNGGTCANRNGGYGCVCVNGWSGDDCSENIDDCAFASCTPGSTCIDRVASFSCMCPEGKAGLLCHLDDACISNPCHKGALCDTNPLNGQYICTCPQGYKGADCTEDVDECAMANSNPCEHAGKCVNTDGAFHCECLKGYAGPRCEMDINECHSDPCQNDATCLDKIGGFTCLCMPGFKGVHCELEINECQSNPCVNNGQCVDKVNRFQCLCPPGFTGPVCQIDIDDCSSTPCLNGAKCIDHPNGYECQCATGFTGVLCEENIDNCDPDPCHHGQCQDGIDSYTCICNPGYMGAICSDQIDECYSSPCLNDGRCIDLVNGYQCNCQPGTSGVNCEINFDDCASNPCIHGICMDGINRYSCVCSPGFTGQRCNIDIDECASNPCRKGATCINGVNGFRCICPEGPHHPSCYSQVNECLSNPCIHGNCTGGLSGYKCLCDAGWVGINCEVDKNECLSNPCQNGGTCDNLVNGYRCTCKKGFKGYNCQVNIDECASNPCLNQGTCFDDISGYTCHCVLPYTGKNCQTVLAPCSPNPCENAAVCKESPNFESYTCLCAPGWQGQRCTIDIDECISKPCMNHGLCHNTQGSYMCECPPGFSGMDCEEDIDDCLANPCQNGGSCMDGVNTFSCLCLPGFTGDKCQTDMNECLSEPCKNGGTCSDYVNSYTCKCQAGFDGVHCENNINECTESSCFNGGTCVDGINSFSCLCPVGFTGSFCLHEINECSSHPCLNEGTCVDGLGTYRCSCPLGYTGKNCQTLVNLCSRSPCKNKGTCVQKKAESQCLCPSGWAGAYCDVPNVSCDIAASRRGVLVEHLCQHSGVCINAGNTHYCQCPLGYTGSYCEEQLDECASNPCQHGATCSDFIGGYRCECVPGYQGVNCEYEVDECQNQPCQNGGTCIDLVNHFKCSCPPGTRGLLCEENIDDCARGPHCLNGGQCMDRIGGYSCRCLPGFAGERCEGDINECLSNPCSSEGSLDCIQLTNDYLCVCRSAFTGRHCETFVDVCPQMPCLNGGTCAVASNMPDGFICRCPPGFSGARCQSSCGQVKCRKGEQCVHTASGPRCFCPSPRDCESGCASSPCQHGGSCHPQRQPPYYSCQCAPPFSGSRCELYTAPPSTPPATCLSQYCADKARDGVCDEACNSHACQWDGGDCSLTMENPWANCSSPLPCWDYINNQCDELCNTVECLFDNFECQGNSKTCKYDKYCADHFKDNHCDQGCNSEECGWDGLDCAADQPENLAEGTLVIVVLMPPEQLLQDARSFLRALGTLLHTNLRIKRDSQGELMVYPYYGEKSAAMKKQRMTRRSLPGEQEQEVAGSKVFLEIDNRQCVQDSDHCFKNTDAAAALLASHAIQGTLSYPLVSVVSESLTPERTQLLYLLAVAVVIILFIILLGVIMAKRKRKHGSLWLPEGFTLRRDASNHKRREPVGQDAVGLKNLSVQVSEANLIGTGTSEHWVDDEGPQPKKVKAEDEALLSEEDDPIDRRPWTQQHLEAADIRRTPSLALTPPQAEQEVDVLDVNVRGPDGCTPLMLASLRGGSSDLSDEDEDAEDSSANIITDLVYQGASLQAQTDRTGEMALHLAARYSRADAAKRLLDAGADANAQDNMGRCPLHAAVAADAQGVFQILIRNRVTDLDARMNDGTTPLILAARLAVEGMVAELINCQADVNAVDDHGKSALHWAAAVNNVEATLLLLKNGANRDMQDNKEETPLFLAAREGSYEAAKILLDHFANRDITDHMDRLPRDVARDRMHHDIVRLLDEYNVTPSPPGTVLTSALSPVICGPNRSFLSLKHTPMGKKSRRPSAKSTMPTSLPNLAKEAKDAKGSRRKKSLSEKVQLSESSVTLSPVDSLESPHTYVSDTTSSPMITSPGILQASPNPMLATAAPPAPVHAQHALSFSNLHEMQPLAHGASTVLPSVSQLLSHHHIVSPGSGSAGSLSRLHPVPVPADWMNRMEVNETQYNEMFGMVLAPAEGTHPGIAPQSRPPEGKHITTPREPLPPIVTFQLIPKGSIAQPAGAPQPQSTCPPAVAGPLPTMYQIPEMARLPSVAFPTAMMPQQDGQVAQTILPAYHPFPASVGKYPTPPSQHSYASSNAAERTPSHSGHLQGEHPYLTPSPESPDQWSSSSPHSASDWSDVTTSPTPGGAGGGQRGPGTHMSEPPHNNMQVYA
For experiment [6], the target named is Pro-neuregulin-1, membrane-bound isoform (Homo sapiens) (UniProt Q02297). Description: small molecules binding neuregulin-1 protein – biochemical, small-molecule microarray, fluorescence 635/667, psychiatric disease protein project, primary screen (AID 1075).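 Further: score combines 667 nm spot fluorescence with signal to noise.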 Conditions: NRG1 binding, 635 nm fluorescence, higher = more signal.
Pro-neuregulin-1, membrane-bound isoform (Homo sapiens), sequence (Q02297 whole entry, looked up, the tested form may be a part, canonical isoform): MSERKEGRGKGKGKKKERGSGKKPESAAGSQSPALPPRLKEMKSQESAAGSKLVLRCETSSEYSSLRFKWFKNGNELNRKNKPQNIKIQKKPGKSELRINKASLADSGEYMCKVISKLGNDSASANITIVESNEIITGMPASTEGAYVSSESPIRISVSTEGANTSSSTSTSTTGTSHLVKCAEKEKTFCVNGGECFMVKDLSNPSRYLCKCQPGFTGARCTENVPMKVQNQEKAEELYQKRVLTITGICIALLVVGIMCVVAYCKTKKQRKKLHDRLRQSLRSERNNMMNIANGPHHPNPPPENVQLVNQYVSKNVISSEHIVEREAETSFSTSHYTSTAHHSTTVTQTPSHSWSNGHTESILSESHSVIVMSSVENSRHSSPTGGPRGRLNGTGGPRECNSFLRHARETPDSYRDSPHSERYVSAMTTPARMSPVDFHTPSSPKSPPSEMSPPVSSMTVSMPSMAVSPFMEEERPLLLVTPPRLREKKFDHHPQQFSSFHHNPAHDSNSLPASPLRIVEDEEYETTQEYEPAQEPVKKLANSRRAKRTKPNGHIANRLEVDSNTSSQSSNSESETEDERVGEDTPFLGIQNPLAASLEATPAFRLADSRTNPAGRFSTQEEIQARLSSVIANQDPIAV
Experiment [7] deals with Neuregulin-1 EGF-like domain. Description: small molecules binding NRG1 EGF domain – biochemical, small-molecule microarray, 635 nm fluorescence, primary screen (AID 1081).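 Further: binding of the protein to compounds printed on small-molecule microarray slides.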 Particulars: higher = more signal.
Experiment [8] can be described thus: FRG1 expression reporter modulators in myotubes – cell-based, C2C12 myotubes, firefly/Renilla luciferase, luminescence, FRG1 inhibition for FSHD, primary screen (AID 1084). Conditions: FRG1 promoter luciferase, higher = more signal, called active from +8 up or from −8 down.
The nature of experiment [9]: small molecules captured by biotinylated probe aFST – biochemical, small-molecule microarray, fluorescence 635/667, stem cell growth factor project, primary screen (AID 1086).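 Further: score merges 667 nm fluorescence with signal-to-noise of each printed compound spot.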 Particulars: higher = more signal.
Experiment [10] is described as follows: binders of probe aHhip on microarray, primary screen, stem cell growth factor project, biochemical, small-molecule microarray, fluorescence 635/667 (AID 1087).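 Further: score merges spot fluorescence at 667nm with spot signal to noise ratio.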 Particulars: higher = more signal.

Take `CO[C@H]1O[C@H](CO)[C@@H](OC(=O)Nc2ccc(C(F)(F)F)cc2)[C@H](OC(=O)Nc2ccccc2)[C@H]1OC(=O)Nc1ccccc1`: the composite z-score in experiment [1] came out at 0.113; in [2], 0.745; in [3], 0.233; in [4], 1.15; in [5], 1.58; in experiment [6] it was 1.72. The composite z-score in experiment [7] is 1.3; in [9], 1.07; in experiment [10], -0.105. For the same molecule, the z-score in experiment [8] is 2.74 (inactive).
In the case of `O=C1OCCC=C[C@H]2OC34C=CCN(Cn5nnc6ccccc65)C(=O)[C@H]3N(CCCCCO)C(=O)[C@@H]4C12` (stereo not given in full), the composite z-score is 0.122 in experiment [1]; 1.66 in experiment [2]; -0.176 in [3]; -0.328 in [4]; -0.407 in experiment [5]; 2.18 in [6]. Further, the composite z-score was 1.48 in [7], -0.118 in experiment [9] and -0.306 in experiment [10]. Moreover, the z-score in [8] was -0.21 (inactive).
Take `CC(=O)NCCCC[C@@H]1NC(=O)[C@@H]2C[C@H](C(=O)NCCCC[N+](C)(C)C)[C@H](c3cccc(OCCO)c3)N2C1=O`: the composite z-score is -0.239 in [1]; 1.05 in experiment [2]; -0.126 in experiment [3]; -0.194 in experiment [4]; -0.525 in experiment [5]; 0.82 in experiment [6]. Moreover, the composite z-score in experiment [7] is 1.13; in experiment [9], -0.204; in experiment [10], -0.0645. The z-score in experiment [8] is 0.573 (inactive).
For `COCCCNC(=O)[C@@]1(C)c2ccccc2C(=O)N(c2ccc(C)cn2)[C@H]1c1ccc(CO)cc1`, the composite z-score in [1] was -0.722; in [2], -0.331; in experiment [3], -0.308; in experiment [4], -1.12; in experiment [5] it was -1.15; in experiment [6] it was 0.906. For the same molecule, the results for the composite z-score in experiment [7], in experiment [9] and in [10] were 0.632, -0.892 and -0.439, respectively. Besides, in [8], the z-score was 0.811 (inactive).
`CC(C)(C)OC(=O)CC[C@]1(C(=O)N2CCCCC2)N=C(c2ccc(OCCCO)cc2)O[C@H]1c1ccccc1CN=[N+]=[N-]`: the composite z-score in experiment [1] is -0.193; in experiment [2], 1.29; in [3] it was 0.347; in [4], 1.14; in [5], 1.65; in experiment [6], 1.89. Moreover, the figures for the composite z-score in [7], in experiment [9] and in experiment [10] were 1.38, 0.821 and -0.574, respectively. Besides, the z-score in experiment [8] is -2.88 (inactive).
As to `CC(C)C[C@@H]1NC(=O)[C@@]23C(=O)N[C@@H](Cc4ccccc4)C2[C@H](C)[C@@]2(C)O[C@H]2C3/C=C/C/C=C\CNC(=O)[C@@H]2CCCN2C1=O` (stereo not given in full), the composite z-score in [1] is -0.566; in [2], 0.0462; in experiment [3], -0.106; in [4] it was -0.0448; in experiment [5], -0.385; in experiment [6] it was -0.492. For the same molecule, the composite z-score in experiment [7] is -0.378; in experiment [9], 0.0833; in experiment [10] it was -0.0994. Moreover, in experiment [8], the z-score is 2.09 (inactive).
Turning to `OCCCC1=CC(c2cccs2)N(Cc2cccc(OC(F)(F)F)c2)CC1` (stereo not given), the composite z-score is -0.24 in [1]; -0.487 in experiment [2]; -0.11 in [3]; -0.331 in [4]; -0.763 in experiment [5]; -0.222 in [6]. Besides, the composite z-score in experiment [7] was 0.44; in experiment [9], -0.941; in experiment [10], 0.0401. In experiment [8], the z-score was 0.67 (inactive).
As to `C=C(COC)/C(=C/C[C@@H](OC(=O)c1ccncc1)c1cccc(OCCO)c1)c1cc(C(=O)OC)ccc1OC`, the composite z-score in [1] was -0.278; in [2], 0.525; in [3] it was -0.0428; in experiment [4], 1.06; in experiment [5] it was 0.426; in [6] it was -0.142. Besides, the composite z-score in experiment [7] was 1.38; in experiment [9] it was -0.0671; in experiment [10], -0.156. Further, in experiment [8], the z-score is -3.79 (inactive).
Consider `C=CCC(OC(C)=O)[C@@H]1[C@@H](N(Cc2ccc(-c3cccc(C(F)(F)F)c3)o2)C(=O)c2cccc3ccccc23)c2cc(OCCCO)ccc2N1C(=O)c1ccc(-c2ccccc2)cc1` (stereo not given in full), for which the composite z-score was -0.188 in [1]; 0.0536 in experiment [2]; -0.12 in experiment [3]; -0.212 in experiment [4]; -0.628 in experiment [5]; 0.0252 in experiment [6]. Also, the composite z-score is -0.908 in [7], 0.123 in experiment [9] and 0.0749 in [10]. For the same molecule, the z-score in [8] is -0.579 (inactive).
As to `COCCOC(=O)N1C(=O)[C@@]2(c3cc(C#Cc4ccc(OC)cc4)ccc31)[C@H](C(=O)N1CCc3cc(OC)c(OC)cc3C1)[C@H]1C(=O)O[C@H](c3ccccc3)[C@H](c3ccccc3)N1[C@@H]2c1ccc(OCCO)cc1`, the composite z-score in [1] was -0.172; in experiment [2], 0.454; in [3], -0.0567; in [4] it was 0.452; in [5], 1.22; in experiment [6] it was 0.62. For the same molecule, the composite z-score in [7] stood at 1.16; in experiment [9], 0.0478; in [10], 0.0623. The z-score in experiment [8] is 1.36 (inactive).
